Hits are enriched below; roughly 4.7% of the tested compounds scored in any of these assays.
D1 PAM: human D1 dopamine receptor positive modulation; potentiation, % at 10 µM; HEK293 TREx D1 cells, calcium flux, dopamine EC20 potentiation; 0.036% of 360,000 active; AID 504651; in the data active = potentiation above about 30%
D1 antagonist: blocks dopamine activation of the human D1 receptor; AID 504652; activity change, negative = inhibition, % at 10 µM; 3.2% of 360,000 active; P21728; HEK293 TREx D1 cells, calcium flux, dopamine EC80; active compounds read low; in the data active = activity change below about -30%
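Using tetracycline-induced force-coupled D1 Hek293 cells and a calcium dye, signals were followed for 180 s after compound, then for 180 s after EC80 dopamine, to detect inhibitors.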
D1 agonist: human D1 receptor agonism; activation, % at 2 µM; HEK293 T-REx D1 cells, calcium flux, agonist mode; P21728; 1% of 360,000 active
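Tetracycline-induced HEK293 TREx D1 cells, force-coupled to calcium signalling, were dye-loaded with a no-wash calcium kit. Compound was pin-added after a 10 s baseline. Fluorescence was read kinetically at 1 cycle/s for 180 s, with calcium rises flagged as agonism.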
TRHR enhancer: allosteric enhancers of human TRH receptor. AID 493056. 0.66% of 360,000 active. P34981. enhancement, % at 2 µM. TRHR cells, fluo-8 calcium fluorescence, EC20 TRH enhancement; in the data active = enhancement above about 30%
Target sequence (P34981 whole entry, looked up): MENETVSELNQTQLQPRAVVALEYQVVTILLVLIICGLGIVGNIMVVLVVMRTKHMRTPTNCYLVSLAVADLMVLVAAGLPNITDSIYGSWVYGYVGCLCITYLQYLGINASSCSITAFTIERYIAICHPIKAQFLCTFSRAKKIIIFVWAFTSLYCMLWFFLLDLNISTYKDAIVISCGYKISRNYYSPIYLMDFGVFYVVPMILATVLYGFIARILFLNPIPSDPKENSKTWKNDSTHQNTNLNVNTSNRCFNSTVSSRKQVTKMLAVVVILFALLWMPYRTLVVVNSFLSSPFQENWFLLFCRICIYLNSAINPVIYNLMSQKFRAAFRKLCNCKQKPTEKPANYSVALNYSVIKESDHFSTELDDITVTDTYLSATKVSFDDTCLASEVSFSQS
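TRHR-expressing cells loaded with fluo-8 calcium dye were read kinetically (ex 480/em 530) during compound addition, then stimulated with an EC20 of TRH (10 nM final). Enhancement of the Gq-mediated intracellular calcium response was scored.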
TRHR agonist: agonists of human TRH receptor; activation, % at 2 µM; 0.18% of 360,000 active; AID 493084; TRHR cells, calcium flux fluo-8, FDSS agonist mode
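Agonist-mode FDSS calcium read (Ex 480/Em 530, 1 s cycles) in 1536-well TRHR cells with fluo-8 dye, after 10-cycle baseline and 23 nL compound addition; TRH at EC20 (10 nM final) added afterwards for the enhancer phase.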
Each line names hits and unclear results; the compound was inactive in the other large screens; ! = a repeat was not active. Cut-off read from the data, not from the text of the source, unless noted: active = activation above about 30%; inactive = the rest.

COc1ccc(CCNC(=O)c2coc(=O)c(Br)c2)cc1	none
COc1cccc(CNC(=O)c2cnc3sc(N4CCCC4)nn3c2=O)c1OC	none
COc1ccc(NC(=O)CN(C)C2CCCCC2)cc1Cl	D1 antagonist -45
COc1ccc(C(=O)c2ccc(Cl)cc2)c2ccccc12	none
CC(C)CCNC(=O)C1CC(c2cccc(F)c2)=NO1 (stereo unspecified)	none
CC(C)c1ccc(N(CC(=O)NCCSCc2ccco2)S(C)(=O)=O)cc1	D1 antagonist -60.8
C=CCN1C(=Nc2cccnc2)SCC1(O)c1ccc(C)cc1 (stereo unspecified)	D1 antagonist -55.8
COc1cc(NC(=O)c2cc3nc(-c4ccccc4)cc(-c4ccccc4)n3n2)c(OC)cc1Cl	none
COc1cc(CNCCc2ccc(S(N)(=O)=O)cc2)ccc1OCc1ccc(Cl)cc1	none
CCOC(=O)c1cnc2ccccc2c1NCc1ccco1	D1 antagonist -39
O=c1c(S(=O)(=O)c2ccccc2)cn(Cc2ccccc2)c2cc(N3CCCC3)c(F)cc12	none
COc1ccc(CN(C)c2ccc(S(=O)(=O)N3CCN(C)CC3)cc2[N+](=O)[O-])cc1OC	D1 antagonist -46
CCC(CC)C(=O)OCc1cc(=O)n2nc(C3CC3)sc2n1	none
CC(C)(C)C(=O)/C=c1\s/c(=C\c2ccc(-c3ccc([N+](=O)[O-])cc3)o2)c(=O)n1CC(=O)NC(N)=O	D1 agonist 893.9, TRHR agonist 215.0
Cc1nn(-c2ccccc2)c(/N=C/c2ccc(O)cc2)c1-c1ccccc1	D1 antagonist -44
COc1ccc(C2/C=C\CN(S(=O)(=O)c3ccc4ccccc4c3)CC(=O)N2Cc2ccc(F)cc2)cc1 (stereo unspecified)	none
COc1ccc(C2c3c(n(C)c4ccccc34)C(=O)N2CC(=O)Nc2ccc(C)cc2Cl)cc1 (stereo unspecified)	none
S=C(NCCCN1CCOCC1)N1CCN(c2ccccc2)CC1	none
c1cnc2c(C3NCCc4c3[nH]c3ccccc43)cccc2c1 (stereo unspecified)	D1 antagonist -56.9, D1 agonist 41.1
CCCN(CCC)C(=O)c1cc2c(=O)n3cccc(C)c3nc2s1	D1 antagonist -60!
CCCCOC(=O)c1ccc(NC(=O)COC(=O)C2CSC3(C)CCC(=O)N23)cc1 (stereo unspecified)	D1 antagonist -46
Cc1cc(OCCOCCNCc2ccccc2)ccc1C(C)C	D1 agonist 63
COc1ccc(NC(=O)Cn2ccn(-c3ccc(F)c(F)c3)c(=O)c2=O)cc1Cl	none
O=C(Nc1cc2c3c(c1)CC(=O)N3CCC2)c1ccccc1Br	TRHR enhancer 34
COc1ccc(C23CC4CC(CC(C4)C2)C3)cc1C(=O)NCCN(C)C	D1 agonist 39
NS(=O)(=O)c1ccc(CCNC(=O)c2cc(=O)[nH]c3ccccc23)cc1	none
Cc1ccc(N/C(N)=N/c2nc3c(c(=O)[nH]2)CCCC3)c(C)c1	none
COc1ccc(S(=O)(=O)n2ccnc2)cc1C(C)(C)C	none
CCOc1ccc(Nc2cc(C)nc(-n3nc(C)cc3C)n2)cc1	D1 antagonist -33
COc1ccc(CC(=O)Nc2ccc(F)c(Cl)c2)cc1S(=O)(=O)N1CCOCC1	D1 antagonist -35.2
COC(=O)c1c(NC(=O)c2ccc(C(C)(C)C)cc2)sc2c1CCC(C)C2 (stereo unspecified)	none
COc1ccc(CNC(=O)CN2C(=O)CSc3ccc(S(=O)(=O)N(C)C)cc32)cc1	none
COc1ccc(-c2cc(C(F)(F)F)c(C#N)c(SCC(=O)Nc3cccc(C)c3)n2)cc1	none
Cc1ccccc1OCC(=O)N(Cc1cccs1)C1CCS(=O)(=O)C1 (stereo unspecified)	none
COc1ccc(C2CC(Cn3cc(C#N)c(=O)n(C)c3=O)ON2C)cc1 (stereo unspecified)	D1 antagonist -34
COc1ccc(OC)c(NC(=O)C(=O)NNC(=O)C23CC4CC(CC(C4)C2)C3)c1	D1 agonist 40.0
O=C(Cn1c(=O)oc2cc(S(=O)(=O)N3CCCCCC3)ccc21)NCc1ccccc1Cl	none
Cc1cc2[nH]c(=O)c(=O)[nH]c2cc1S(=O)(=O)N1CCN(c2cccc(Cl)c2)CC1	none
CCOc1ccccc1N1CCN(Cc2cccc(OC)c2O)CC1	D1 antagonist -32
Cc1ccc(NC(=O)c2oc3ccccc3c2NC(=O)Cc2ccccc2)cc1	none
CCOc1cc(C(=O)Nc2ccc(F)cc2)cc(Br)c1OC	D1 antagonist -53.3
COc1cc2c(cc1OC)[C@@H]1O[C@](c3ccsc3)(C2)Oc2cc(C)n(-c3ccccc3)c(=O)c21	none
COc1cc(OC)cc(C(=O)Nc2ccc(CN3CCCCC3)cc2)c1	none
O=C(c1ccc(S(=O)(=O)N2CCCC2)cc1)N(c1ccccc1)C1C=CS(=O)(=O)C1 (stereo unspecified)	none
Cc1ccc(C)c(Nc2ccc3nonc3c2[N+](=O)[O-])c1	none
CC1CN(C(=O)CSc2nnc(-c3cccs3)n2N)CC(C)O1 (stereo unspecified)	D1 antagonist -34.3
Cc1ccc(C(=O)NCCc2ccccc2)cc1	none
CCCCc1nc2ccccc2c(NC(=O)CNC(C)(C)C)c1CCC	none
Cc1ccc(-n2ncc3c(NCc4ccccc4)ncnc32)cc1C	none
C/C(=N\Nc1ccc([N+](=O)[O-])cc1)c1ccc(O)cc1	D1 agonist 37
CCCCCn1c(=O)[nH]c2cc(C(=O)NCc3ccc(OC)cc3)ccc2c1=O	none
CC1CCCCN1S(=O)(=O)c1cc2c3c(c1)CC(=O)N3CCC2 (stereo unspecified)	TRHR enhancer 32.4 (no result: D1 antagonist)
CCOc1ccc(-c2cc(NC(=O)Nc3cccc(C(C)=O)c3)c(C(=O)OC)s2)cc1	none
COC(=O)NN=C1CCC(c2ccccc2)CC1 (stereo unspecified)	none
CCCOc1nc2c(c(=O)n(C)c(=O)n2C)n1Cc1cccc2ccccc12	none
COC(C(=O)Nc1ccc(S(=O)(=O)Nc2c(C)cccc2C)cc1)c1ccccc1 (stereo unspecified)	D1 agonist 35.2
COc1ccc(-c2noc(-c3ccc(NCc4ccc(C)cc4)c([N+](=O)[O-])c3)n2)cc1OC	D1 antagonist -68
COc1ccc(-c2nc(N3CCN(S(=O)(=O)c4ccc(F)cc4)CC3)c3ccccc3n2)cc1	D1 antagonist -31, TRHR enhancer 39
Cc1ccc(C(=O)NCC(=O)OCc2c(F)cccc2Cl)cc1	none
C/C=C/c1ccc(OCCCCN2CCN(CC)CC2)c(OC)c1	D1 antagonist -33
CCC(C)NC(=O)c1ccccc1NC(=O)c1ccc(CSc2ccccc2)cc1 (stereo unspecified)	D1 agonist 36
Cc1ccc2c(CC(=O)Nc3ccc(S(=O)(=O)N4CCCCC4)cc3)coc2c1	D1 antagonist -72.7
C=CCOc1ccc(CN(C)C(=O)CNC(=O)c2ccc(-c3ccccc3)cc2)cc1	D1 agonist 35
COC(=O)c1ccc(NC(=O)COc2ccc([N+](=O)[O-])cc2)cc1	D1 antagonist -35.1
COc1cc(/C=C2/NC(=O)N(Cc3ccccc3F)C2=O)cc(OC)c1O	D1 antagonist -38
COc1cccc(/C=N/Nc2ncnc3c2[nH]c2ccc(C)cc23)c1OC	D1 antagonist -34.0

High-throughput results: PubChem, National Center for Advancing Translational Sciences (NCATS)
